Source: PubChem (several laboratories)
Sampled rows, rich in hits. Any-hit rate of the full collection: about 2.9%.
Rtt109 HAT inh: C. albicans Rtt109 histone acetyltransferase inhibition | Q5AAJ8 | purified Rtt109/Vps75, ThioGlo CoA-SH fluorescence, 4 h | inhibition, % at 34.9 µM | 0.16% of 330,000 active;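 active means inhibition of at least 50% in every replicate; inconclusive means best replicate reaches 50% inhibition but some replicates fall short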
Target sequence (Q5AAJ8 whole entry, looked up): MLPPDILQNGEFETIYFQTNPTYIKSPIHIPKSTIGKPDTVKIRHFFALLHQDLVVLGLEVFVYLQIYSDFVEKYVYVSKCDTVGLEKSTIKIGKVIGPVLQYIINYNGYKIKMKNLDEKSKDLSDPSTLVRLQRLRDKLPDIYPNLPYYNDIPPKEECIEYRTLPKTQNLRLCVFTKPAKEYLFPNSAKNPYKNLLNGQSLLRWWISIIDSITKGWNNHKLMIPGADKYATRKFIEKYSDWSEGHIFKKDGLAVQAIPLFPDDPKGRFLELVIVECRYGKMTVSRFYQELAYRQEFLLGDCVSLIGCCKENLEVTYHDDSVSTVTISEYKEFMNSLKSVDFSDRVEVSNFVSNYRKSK
DAGLB inh: blocks human DAGLB lipase activity. Q8NCG7. HEK293T DAGLB membrane lysate, EnzChek fluorogenic substrate. inhibition, % at 5.17 µM. 0.059% of 340,000 active; in the data active means inhibition above about 34%;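 further: 0% = enzyme with vehicle and 100% = wells lacking enzyme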
ABHD5-PLIN5 inh: blocks binding of human ABHD5 to perilipin-5. Q00G26+Q8WTS1. Split G. princeps luciferase complementation, luminescence, 4 h. inhibition, % at 4 µM. 0.78% of 360,000 active. AID 602281;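 active means inhibition above the mean inhibition across every tested compound plus 3 SD, cut at about 22% in these data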;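 further: 0% = DMSO only wells and the 100% control is not disclosed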
HGIII-sPLA2 inh: Inhibits HGIII-sPLA2 liposome hydrolysis, primary screen. Q9NZ20. QFRET BODIPY PC-A2 liposome hydrolysis, fluorescence. inhibition, % at 12.2 µM. 0.56% of 370,000 active. AID 743126;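 active means inhibition above mean plus 3 SD of compounds lying within the high and low control bounds, cut at about 19% in these data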;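 further: 0% = median of test compound wells and 100% = no enzyme DMSO wells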
H9c2 protect: myocardial damage modulation in H9c2 cells. protection from H2O2 cell death, % at 20 µM. 0.63% of 360,000 active. AID 588492. H9c2 cardiomyocytes, H2O2 injury protection, ATPLite, 2 h;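 active means compounds giving at least 50% protection of heart cells from peroxide-induced death in the single-dose screen, raw or plate-pattern-corrected value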;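 further: 0% = DMSO wells with peroxide and 100% = DMSO wells without peroxide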
Myeloid diff 2: promotes myeloid progenitor differentiation; ER-HoxA9 myeloid progenitors, lysozyme-GFP differentiation, flow cytometry; calls only at 10 µM; 1% of 360,000 active;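 active means normalized GFP-positive differentiation at or above the plate's own cutoff, the solvent-only control mean plus 3 SD; inconclusive means no clear call, values can overlap the other calls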;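 further: cells exposed to compound for four days before flow analysis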
* marks the source's active call; other numbers are inactive results; i = inactive; ? = inconclusive; / = not tested or not shown; + = active, no number.

SMILES	Rtt109 HAT inh	DAGLB inh	ABHD5-PLIN5 inh	HGIII-sPLA2 inh	H9c2 protect	Myeloid diff 2
CCN=C1S/C(=C\c2ccc(N3CCOCC3)cc2C)C(=O)N1CC	26.6	-1.6	-1.2	3.4	-0.1	i
CCC/C=C/c1ccc(CN2C(CC(C)C)C(=O)N(Cc3cn(CCC4OCCO4)nn3)CCS2(=O)=O)cc1 (centres undefined)	/	1.8	-2.6	-23.4	-3.5	i
Cc1cc(C)cc(OCC(=O)Nc2cccc(-c3nc4ncccc4o3)c2)c1	3.0	-6.0	-7.8	-3.6	101.7*	i
COc1cccc(/C=N/NC(=O)CSc2ccccc2C)c1O	-0.2	2.3	-10.3	-4.7	53.1*	i
O=c1[nH]c2ccsc2c(=O)n1-c1ccc(F)c(Cl)c1	-16.4	-1.2	0.8	0.3	-4.4	i
Cc1cccc(NC(=O)CN2C(=O)N/C(=C\c3ccc(-c4cccc(C(=O)O)c4)o3)C2=O)c1	3.6	5.1	7.9	-0.9	-0.1	i
C#CCOCCOCCOCCNc1nc(N2CCN(C(=O)CCCCCCCCCCNC(=O)Cn3cc(CCCCCN)nn3)CC2)nc(N2CCN(C(=O)CCCCCCCCCCNC(=O)[C@@H](CCC(=O)O)n3cc(CCCCCN)nn3)CC2)n1	33.6	0.3	22.0	/	0.0	i
CC(=O)Nc1cc(-c2ccc(C(=O)NC3CC3)cc2)cn2c(-c3cccc(C(F)(F)F)c3)cnc12	/	/	12.9	0.2	3.2	i
O=C(COC(=O)c1sc2ccccc2c1Cl)Nc1ncc(Cl)cc1Cl	10.2	2.3	9.7	3.7	3.1	i
O=C(C[n+]1cccc2ccccc21)c1ccc([N+](=O)[O-])cc1	-3.4	1.6	0.0	6.0	-3.4	+
O=C(N/N=C\c1ccccn1)c1cccc(C(=O)N/N=C\c2ccccn2)n1	-1.5	2.3	8.7	-3.7	53.9*	i
COc1ccc2[nH]c(=O)c(CN(Cc3cccs3)S(=O)(=O)c3c(C)ccc4nsnc34)cc2c1	-0.4	0.1	-10.8	3.9	68.8*	i
CN(C)CCCNC(=O)C[C@H]1C[C@H](C(=O)N2CCCCC2)[C@@]2(CCc3ccccc3)c3[nH]c4cc(-c5ccco5)ccc4c3CCN2C1=O	2.4	2.2	22.1*	-13.3	-32.2	i
Cc1cc2ccccc2c(=O)[nH]1	-18.0	-0.4	5.2	8.1	57.1*	i
O=C(CC(C(=O)O)c1ccc(F)cc1)c1ccc(Cl)cc1 (centres undefined)	-5.8	-0.2	4.3	6.5	-0.8	/
Cc1cc(C)c(C)c(S(=O)(=O)N2CCN(C(=O)c3cc(=O)[nH]c4ccccc34)CC2)c1C	16.1	1.1	6.7	-15.6	78.6*	+
CCOc1ccccc1N(CC(=O)NC(C)(C)C)C(=O)c1ccc(CN2CCOCC2)o1	9.8	-1.2	8.8	4.9	11.4	i
COC(=O)c1ccc(CN2CCN(CC(C)C)C(CCO)C2)cc1 (centres undefined)	-2.8	-3.2	-7.0	1.8	-1.3	i
Cc1cccc(CN2C(=O)N/C(=C/c3ccc(C)s3)C2=O)c1	3.7	0.7	-4.3	-10.2	-10.5	+
CC(=O)N1c2ccccc2Nc2ccccc21	-18.9	3.3	-0.7	8.0	-2.8	i
COc1ccc(-c2cc(=O)oc3c(C)c(OC(=O)c4cccs4)ccc23)cc1	3.9	2.8	-1.5	-1.2	39.9	i
CCOc1ccc(CCN2C(=S)N([C@@H](Cc3ccccc3)CN3CCCC3CN3C(=S)NC[C@@H]3Cc3ccccc3)C[C@@H]2Cc2ccc(O)cc2)cc1 (some centres undefined)	/	/	9.2	-3.8	/	i
N#C/C(=C1\CCCN1)c1nc2ccccc2c(=O)[nH]1	-5.7	-0.9	-5.5	-0.9	73.5*	i
Cc1cc(CSc2ccccc2)ccc1NC(=O)COc1ccccc1C	-5.3	-0.5	-2.0	-2.8	5.9	i
O=C(N/N=C\c1ccccn1)C1COc2cc3ccccc3cc2O1 (centres undefined)	-0.1	-2.3	-0.4	-8.7	86.4*	i
CCOC(=O)C1C(=O)CC(C)(O)C(C(=O)OCC)C1c1ccc(NC(C)=O)cc1 (centres undefined)	0.7	1.0	1.9	-2.5	5.4	i
Cc1c(C2Nc3ccccc3NC3=C2C(=O)CC(C)(C)C3)cnn1C (centres undefined)	-4.0	-3.1	-28.7	-24.5	-3.2	i
Cc1sc2nc(NCCO)[nH]c(=O)c2c1C	4.3	-0.3	-7.5	3.7	72.4*	i
COc1ccc(C=O)cc1COc1c(F)c(F)cc(F)c1F	3.6	-6.1	-4.8	0.1	-9.4	+
CSCC[C@H](NC(=O)OC(C)(C)C)C(=O)NCC1CCC(C(=O)N[C@@H](Cc2ccccc2)C(=O)O)CC1 (some centres undefined)	-3.6	2.1	7.0	3.3	0.9	+
